Measurements as given in PubChem BioAssay (NCI).
About 83,000 compounds went through this panel and 20% of them were active in at least one assay; those are over-represented in the sample as a whole.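 The endpoint reported here, percent growth, reads 100 for growth as untreated, 0 for no net growth and -100 for all cells dead.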 The source made the active and inactive calls. The calls were made as follows: active = growth percent below 10; inactive = the rest.

Key:
Test in all cases: NCI-60 one-dose screen, 48 h (100 = growth as untreated, 0 = no growth, -100 = all killed)
Conditions in all cases: 10 µM unless noted
[1] = system: NCI-H23 lung
[2] = system: NCI-H226 lung
[3] = system: HOP-62 NSCLC
[4] = system: NCI-H460 lung
[5] = system: HOP-92 NSCLC
[6] = system: NCI-H522 lung
[7] = system: A549/ATCC NSCLC
[8] = system: 786-0 renal
[9] = system: COLO 205 colon
[10] = system: DU-145 prostate
[11] = system: K-562 leukemia
[12] = system: MALME-3M melanoma
[13] = system: MDA-MB-231 breast
[14] = system: RXF 393 renal
[15] = system: SF-268 CNS
[16] = system: SF-295 CNS
[17] = system: SF-539 CNS
[18] = system: UACC-257 melanoma
[19] = system: M14 melanoma

Measured: growth

COc1ccc(C(=O)c2cc(C)c(OC)c(C)c2)c(OC)c1OC(=O)C(Cl)Cl
active: [2] 6.91% | [4] 2.25% | [6] -10.8% | [10] 4.39% | [11] 8.43% | [17] -16% | [19] -9.89%
inactive: [1] 29.2% | [3] 17.4% | [5] 21.7% | [7] 11% | [8] 13.1% | [9] 73.5% | [12] 58.9% | [13] 18.8% | [14] 38.7% | [15] 25% | [16] 14.5% | [18] 48.1%

CC(C)N1C(=O)/C(=C2\SC(=S)N(C(C)C)C2=O)SC1=S
inactive: [1] 94% | [2] 101% | [3] 95.5% | [4] 101% | [5] 72.3% | [6] 90.6% | [7] 93.8% | [9] 110% | [10] 93.6% | [11] 93% | [12] 82.6% | [13] 81% | [14] 104% | [15] 94.5% | [16] 101% | [17] 85.1% | [18] 95.8% | [19] 95%

Cc1nc2sccn2c1-c1nc2sccn2c1/C=C1/C(=O)Nc2ccccc21
inactive: [1] 53.4% | [2] 63.1% | [3] 53.7% | [4] 20.5% | [8] 51.1% | [9] 20.1% | [10] 48% | [12] 50% | [13] 44.6% | [14] 32.7% | [15] 60.9% | [17] 16.4% | [18] 51.8% | [19] 34.2%
active: [6] -6.81% | [16] -8.95%

CC1(C)NCCC[C@]2(C)[C@H]3CC(=O)[C@H]4[C@@H]5C[C@](C)(CO)CC[C@]5(C)CC[C@@]4(C)[C@]3(C)CC[C@@H]12
inactive: [1] 104% | [2] 97.9% | [3] 92.4% | [4] 99.6% | [5] 84% | [6] 101% | [7] 92% | [8] 94% | [9] 94.2% | [10] 96.4% | [12] 102% | [13] 118% | [14] 91.4% | [15] 85.3% | [16] 106% | [17] 91.2% | [18] 114% | [19] 92.6%

CN1CCN(C(=O)[C@]23CCC(C)(C)C[C@H]2C2=CC[C@@H]4[C@@]5(C)C/C(=C/c6ccncc6)C(=O)C(C)(C)[C@@H]5CC[C@@]4(C)[C@]2(C)CC3)CC1
inactive: [1] 72.4% | [2] 68.7% | [3] 83.1% | [4] 33.1% | [5] 41% | [6] 55.9% | [7] 43.8% | [8] 67.2% | [9] 41.9% | [10] 68.4% | [11] 19% | [12] 57.7% | [13] 64.2% | [14] 27.6% | [15] 64.4% | [16] 67.1% | [17] 69.3% | [18] 57.5% | [19] 57.4%

O=C1Nc2cc(-c3cccc(O)c3)ccc2/C1=C/c1ccc[nH]1
active: [1] 4.68% | [4] 4.52% | [6] 3.76% | [11] 5.66% | [13] -15.8% | [14] -39.8% | [17] -48.7%
inactive: [2] 73.9% | [3] 14% | [5] 30.9% | [7] 17.7% | [8] 15% | [9] 83.7% | [10] 33.8% | [12] 16.1% | [15] 15.4% | [16] 19.3% | [18] 46% | [19] 16.9%

COc1c(Cl)c2c(c(OC)c1OC)-c1ccc(SC)c(=O)cc1[C@@H](NC(=O)OCC(F)(F)F)CC2
inactive: [1] 34.1% | [2] 16.4% | [3] 34.3% | [5] 23.4% | [6] 17.9% | [7] 22.2% | [8] 11% | [12] 34.9% | [14] 18.7% | [15] 27.2% | [16] 15% | [18] 70.5%
active: [4] 2.44% | [9] -0.15% | [10] -6.54% | [11] 7.39% | [13] -1.03% | [17] -19% | [19] 0.43%

O=S(=O)(NCCCNc1nccc(-c2c(-c3cccc(F)c3)nc3sccn23)n1)c1cccc(F)c1
inactive: [1] 38.8% | [2] 23.2% | [5] 74.8% | [6] 21.9% | [7] 49.3% | [8] 66.3% | [9] 23.4% | [10] 55.5% | [11] 20.1% | [12] 63.2% | [13] 75.9% | [14] 78.8% | [15] 55.6% | [16] 51.1% | [17] 86.4% | [18] 50.8% | [19] 28.6%

O=C(O)c1ccc2c(c1)C(=O)N(Cc1ccccc1)C2=O
inactive: [1] 98.5% | [2] 92.7% | [3] 95.8% | [4] 102% | [5] 86.2% | [6] 91.4% | [7] 101% | [8] 95.5% | [9] 107% | [10] 102% | [12] 97.4% | [13] 101% | [14] 103% | [15] 98% | [16] 95% | [17] 103% | [18] 74.2% | [19] 100%
